Reference: PubChem BioAssay (NCATS)
Records with an inconclusive call do not appear. The source made the active and inactive calls. Calls come from the whole dose curve; as a rule, active = well fitted cell-killing curve with a large enough effect; inconclusive = small, poorly fitted or top-dose-only effect, or effect the other way; inactive = flat fitted curve, though single readings scatter.

Tests used:
Experiment in all cases: Primary qHTS to identify gynecologic anti-cancer compounds using libraries of approved drugs and bioactive compounds (AID 1345084); note: nearly all actives have a fitted effect of over 55% in size
Es-2 = details: Gynecologic cancer cell panel viability, ATPlite luminescence, 48 h; series mostly up to 57.5 µM
Procedure, shortened: (§1)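 ATP-based viability (ATPlite), 1,000 cells/well, 16 h pre-incubation, 48 h compound at 37 C, 5% CO2, 15 min RT before read.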

HeLa = details: Gynecologic cancer cell panel viability, ATPlite luminescence, 48 h; series mostly up to 57.5 µM
Procedure, shortened: as §1

Hek293T = details: Gynecologic cancer cell panel viability, ATPlite luminescence, 48 h, control line for the selectivity index; series mostly up to 57.5 µM
Procedure, shortened: as §1

JEG-3 = details: Gynecologic cancer cell panel viability, ATPlite luminescence, 48 h; series mostly up to 57.5 µM
Procedure, shortened: as §1

OV90 = details: Gynecologic cancer cell panel viability, ATPlite luminescence, 48 h; series mostly up to 57.5 µM
Procedure, shortened: as §1

PA-1 = details: Gynecologic cancer cell panel viability, ATPlite luminescence, 48 h; series mostly up to 57.5 µM
Procedure, shortened: as §1

SKOV3 = details: Gynecologic cancer cell panel viability, ATPlite luminescence, 48 h; series mostly up to 57.5 µM
Procedure, shortened: as §1

Tov-21-G = details: Gynecologic cancer cell panel viability, ATPlite luminescence, 48 h; series mostly up to 57.5 µM
Procedure, shortened: as §1

Tov112D = details: Gynecologic cancer cell panel viability, ATPlite luminescence, 48 h; series mostly up to 57.5 µM
Procedure, shortened: as §1
% is set by controls: 0 for no effect and ±100 for the full control effect.

c1ccc(Cc2ncc3c(n2)CCNCC3)cc1
inactive: Potency (Es-2) | Potency (HeLa) | Potency (Hek293T) | Potency (JEG-3) | Potency (OV90) | Potency (PA-1) | Potency (SKOV3) | Potency (Tov-21-G) | Potency (Tov112D)

COc1cc(/C=C/c2cc(O)cc(O[C@@H]3O[C@H](CO)[C@@H](O)[C@H](O)[C@H]3O)c2)ccc1O
inactive: Potency (Es-2) | Potency (HeLa) | Potency (Hek293T) | Potency (JEG-3) | Potency (OV90) | Potency (PA-1) | Potency (SKOV3) | Potency (Tov-21-G) | Potency (Tov112D)

C=CC(C)(O)CC/C=C(\C)C(=O)OC1CC2(C(=O)O)CCC3(C)C(=CCC4C5(C)CCC(OC6OC(COC7OCC(O)C(O)C7O)C(O)C(OC7OCC(O)C(O)C7O)C6OC6OC(CO)C(O)C(O)C6OC6OCC(O)C(O)C6O)C(C)(C)C5CCC43C)C2CC1(C)C (centres undefined)
inactive: activity change, negative = cytotoxicity (Es-2) 6.29% [at 6.55 µM] | activity change, negative = cytotoxicity (HeLa) 13.4% [at 6.55 µM] | activity change, negative = cytotoxicity (Hek293T) -1.17% [at 6.55 µM] | activity change, negative = cytotoxicity (JEG-3) -1.3% [at 6.55 µM] | activity change, negative = cytotoxicity (OV90) 0.467% [at 6.55 µM] | activity change, negative = cytotoxicity (PA-1) 9.33% [at 6.55 µM] | activity change, negative = cytotoxicity (SKOV3) -0.175% [at 6.55 µM] | activity change, negative = cytotoxicity (Tov-21-G) 1.97% [at 6.55 µM] | activity change, negative = cytotoxicity (Tov112D) 4.31% [at 6.55 µM]

COc1cc(COC2OC(CO)C(O)C(O)C2O)cc(OC)c1O (centres undefined)
inactive: Potency (Es-2) | Potency (HeLa) | Potency (Hek293T) | Potency (JEG-3) | Potency (OV90) | Potency (PA-1) | Potency (SKOV3) | Potency (Tov-21-G) | Potency (Tov112D)

CC(=O)O[C@H]1C[C@@H]2[C@]3(CC[C@]4(C)[C@@H](C5(C)CCC(C(C)(C)O)O5)[C@@H](O)C[C@@]24C)C[C@@]32CC[C@H](O[C@@H]3OC[C@@H](O)[C@H](O)[C@H]3O)C(C)(C)[C@H]12 (some centres undefined)
inactive: Potency (Es-2) | Potency (HeLa) | Potency (Hek293T) | Potency (JEG-3) | Potency (OV90) | Potency (PA-1) | Potency (SKOV3) | Potency (Tov-21-G) | Potency (Tov112D)

C=C1CC23CCC4[C@@](C)(CCC[C@@]4(C)C(=O)O)C2CCC1C3 (some centres undefined)
inactive: Potency (Es-2) | Potency (HeLa) | Potency (Hek293T) | Potency (JEG-3) | Potency (OV90) | Potency (PA-1) | Potency (SKOV3) | Potency (Tov-21-G) | Potency (Tov112D)

COc1cc(C2OCC3C(c4ccc(OC5OC(CO)C(O)C(O)C5O)c(OC)c4)OCC23)ccc1O (centres undefined)
inactive: Potency (Es-2) | Potency (HeLa) | Potency (Hek293T) | Potency (JEG-3) | Potency (OV90) | Potency (PA-1) | Potency (SKOV3) | Potency (Tov-21-G) | Potency (Tov112D)

CC1(O)CCC2C(C(=O)O)=COC(OC3OC(CO)C(O)C(O)C3OC(=O)/C=C/c3ccc(O)cc3)C21 (centres undefined)
inactive: Potency (Es-2) | Potency (HeLa) | Potency (Hek293T) | Potency (JEG-3) | Potency (OV90) | Potency (PA-1) | Potency (SKOV3) | Potency (Tov-21-G) | Potency (Tov112D)

COc1ccc(C(O[C@@H]2O[C@H](CO)[C@@H](O)[C@H](O)[C@H]2O)C(CO)Oc2ccc(/C=C/CO)cc2OC)cc1O (some centres undefined)
inactive: Potency (Es-2) | Potency (HeLa) | Potency (Hek293T) | Potency (JEG-3) | Potency (OV90) | Potency (PA-1) | Potency (SKOV3) | Potency (Tov-21-G) | Potency (Tov112D)

C[C@@H]1C[C@H](O[C@@H]2O[C@H](CO[C@@H]3OC[C@](O)(CO)[C@H]3O)[C@@H](O)[C@H](O)[C@H]2O)CC(C)(C)[C@H]1/C=C/[C@@H](C)O
inactive: Potency (Es-2) | Potency (HeLa) | Potency (Hek293T) | Potency (JEG-3) | Potency (OV90) | Potency (PA-1) | Potency (SKOV3) | Potency (Tov-21-G) | Potency (Tov112D)

C=C(C(=O)O)C1CCC(C)C2CCC(=O)OC2(C)C1 (centres undefined)
inactive: Potency (Es-2) | Potency (HeLa) | Potency (Hek293T) | Potency (JEG-3) | Potency (OV90) | Potency (PA-1) | Potency (SKOV3) | Potency (Tov-21-G) | Potency (Tov112D)

COc1c(C)c2c(c(O)c1C/C=C(\C)CC/C=C(\C)CCC(=O)O)C(=O)OC2
inactive: Potency (Es-2) | Potency (HeLa) | Potency (Hek293T) | Potency (JEG-3) | Potency (OV90) | Potency (PA-1) | Potency (SKOV3) | Potency (Tov-21-G) | Potency (Tov112D)

C[C@@H]1C/C=C/C=C\C=C\C=C\[C@H](O[C@@H]2O[C@H](C)[C@@H](O)[C@H](N)[C@@H]2O)C[C@@H]2O[C@](O)(C[C@@H](O)C[C@H]3O[C@@H]3/C=C/C(=O)O1)C[C@H](O)[C@H]2C(=O)O
inactive: Potency (Es-2) | Potency (HeLa) | Potency (Hek293T) | Potency (JEG-3) | Potency (OV90) | Potency (PA-1) | Potency (SKOV3) | Potency (Tov-21-G) | Potency (Tov112D)

C/C=C(\C)C(=O)O[C@H]1[C@@H](O[C@]2(COC(=O)CC(C)C)O[C@H](COC(=O)C(C)C)[C@@H](OC(C)=O)[C@@H]2O)O[C@H](COC(C)=O)[C@@H](O)[C@@H]1O
inactive: Potency (Es-2) | Potency (HeLa) | Potency (Hek293T) | Potency (JEG-3) | Potency (OV90) | Potency (PA-1) | Potency (SKOV3) | Potency (Tov-21-G) | Potency (Tov112D)

C=CC1(C)C=C2C(O)CC3C(C)(C(=O)O)CCCC3(C)C2CC1 (centres undefined)
inactive: Potency (Es-2) | Potency (HeLa) | Potency (Hek293T) | Potency (JEG-3) | Potency (OV90) | Potency (PA-1) | Potency (SKOV3) | Potency (Tov-21-G) | Potency (Tov112D)

CO[C@@]12CC3[C@@H]([C@@H](O)[C@@H](OC(C)=O)C4[C@](C)(COC(C)=O)CCC[C@]34C)[C@@H](C)C1=CC(=O)O2 (some centres undefined)
inactive: Potency (Es-2) | Potency (HeLa) | Potency (Hek293T) | Potency (JEG-3) | Potency (OV90) | Potency (PA-1) | Potency (SKOV3) | Potency (Tov-21-G) | Potency (Tov112D)
